ATXN2 expr inh: Primary qHTS for Inhibitors of ATXN expression; HEK-293 ATXN2-luciferase reporter, luminescence, 24 h; Potency, µM (series often up to 57 µM), inactives show at the highest dose activity change, negative = inhibition, actives largely listed as inhibitors; hit rate 0.72% among 360,000; AID 1745845, 2022; further: potency means the concentration at half of the fitted maximal effect; on the % scale 0 is the no-effect control and ±100 the full control effect; nearly all actives have a fitted effect of over 55% in size
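qHTS (up to 57 uM final) was run with 24 h compound exposure of reporter cells at 37 °C. Each well was multiplexed: SteadyGlo luminescence measured ATXN2-luciferase expression after a fluorogenic Gly-Phe-AFC viability readout (25 uM final).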
S2 tox: Viability Counterscreen for Primary qHTS for Inhibitors of ATXN expression; S2 cells (HEK-293 line with an ATXN2-luciferase reporter) viability, CellTiter-Fluor protease fluorescence, 24 h; Potency, µM (highest dose often 56.7 µM), actives largely listed as cytotoxic; hit rate 0.49% among 400,000; further: potency means the concentration at half of the fitted maximal effect; nearly all actives have a fitted effect of over 40% in size
TGFb SMAD3 inh: qHTS for Inhibitors of TGF-b. HepG2 CAGA-GFP TGF-b/SMAD3 reporter, GFP fluorescence, 18 h; TGF-beta stimulated, 500 pg/mL final. Potency, µM (titrated, usually from 46.1 µM), for the others: at the top dose activity, negative = inhibition, usual class: inhibitors. hit rate 1.2% among 410,000. AID 588855, 2011; further: potency means the concentration at half of the fitted maximal effect; on the % scale 0 is the no-effect control and ±100 the full control effect; nearly all actives have a fitted effect of over 65% in size
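HEPG2 CAGA-GFP reporter cells (1000/well, DMEM with 1% FBS) received compounds, then recombinant TGF-beta at 500 pg/mL final for 18 hours at 37 degrees C. Per-cell GFP summed per well was normalised to unstimulated and stimulated DMSO controls before curve fitting.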
HepG2 tox: qHTS for Inhibitors of TGF-b: Cytotox Counterscreen | AID 588856, 2011 | Potency, µM (series often up to 46.1 µM), for the others: top-dose activity change, negative = cytotoxicity, hits mostly cytotoxic | HepG2 CAGA-GFP viability, ATP luminescence, 18 h | hit rate 0.76% among 410,000; further: potency means the concentration at half of the fitted maximal effect
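CellTiter-Glo luminescence gave cytotoxicity after 18 hours at 37 degrees C. The cells were HepG2 CAGA-GFP in 1% FBS DMEM, stimulated with 500 pg/mL TGF-beta after compound addition. %Activity was normalised to no-cell wells (complete cell-killing) and DMSO (no toxicity), and curves were fitted and classified.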
D3 antag: qHTS of D3 Dopamine Receptor Antagonist: qHTS | max response, negative = inhibition, % | hit rate 2.5% among 360,000 | D3R cells, DiscoveRx beta-arrestin luminescence, antagonist mode; hits give low values | AID 652054, 2013; in the data active means max response below about -50%; inconclusive means no clear call, values can overlap the other calls; further: on the % scale 0 is the no-effect control and ±100 the full control effect
Target sequence (P35462 whole entry, looked up): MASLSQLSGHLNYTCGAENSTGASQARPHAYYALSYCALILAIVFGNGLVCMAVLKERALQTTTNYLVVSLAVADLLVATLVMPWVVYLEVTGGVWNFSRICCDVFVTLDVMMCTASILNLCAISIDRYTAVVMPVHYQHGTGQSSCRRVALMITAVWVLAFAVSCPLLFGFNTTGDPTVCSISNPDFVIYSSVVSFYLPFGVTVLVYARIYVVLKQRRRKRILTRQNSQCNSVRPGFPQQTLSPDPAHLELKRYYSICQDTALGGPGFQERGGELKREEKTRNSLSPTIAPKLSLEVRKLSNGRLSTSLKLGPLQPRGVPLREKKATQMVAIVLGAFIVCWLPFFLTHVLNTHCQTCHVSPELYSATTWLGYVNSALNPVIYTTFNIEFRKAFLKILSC
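Cells expressing the human receptor were seeded at 1500 cells/well, incubated overnight at 37 degrees C in 5% CO2, then exposed to library compounds with dopamine controls for 90 minutes at 37 degrees C before luminescent detection.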
D3 ag: qHTS of D3 Dopamine Receptor Agonist: qHTS; AID 652048, 2013; D3R DiscoveRx beta-arrestin cells, luminescence, 90 min; D(3) dopamine receptor (Homo sapiens), P35462; max activation, %; hit rate 0.58% among 410,000; in the data active means max activation above about 30%; further: 0% is about no effect
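Cells at 1500/well, incubated overnight, then treated with pinned compounds (dopamine as control) for 90 min at 37 degrees C. DiscoveRx reagent added for 30 - 60 minutes at room temperature; luminescence read.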
Numbers without * were called inactive; i = inactive; ? = inconclusive; . = not tested or not shown; ! = not confirmed by another sample. An excerpt weighted towards active compounds, which were near 4.8% of everything screened. Unless noted, the call rests on the fitted dose curve; in most records, active means well fitted curve in the direction sought with a large enough effect; inconclusive means small, poorly fitted or top-dose-only effect, or another doubt; inactive means no such curve, though single readings can be large; an effect the other way counts as inactive or inconclusive.

SMILES	ATXN2 expr inh	S2 tox	TGFb SMAD3 inh	HepG2 tox	D3 antag	D3 ag
CC(=O)N(c1ccc2oc(=O)sc2c1)S(=O)(=O)c1cccs1	2%	i	-19%	-20%	-51*	6
COCCOC(=O)c1[nH]c2c(c1C)C(=O)CC(c1ccco1)C2 (stereo unspecified)	10%	?	?	-15%	-5	-1
COc1ccc2cc3cc(C(=O)Nc4ccccc4N4CCN(C)CC4)oc3nc2c1	?	.	-9%	10µM*	?	2
CC(=O)Oc1ccc(-c2nc(-c3ccccc3)no2)cc1	.	.	-5%	-43%	.	.
Cc1ccc(NC(=O)CN(CCc2ccccc2)S(=O)(=O)c2ccccc2)c(C)c1	-22%	?	?	-2%	.	-15
Cn1nnnc1SCC(=O)NNC(=O)c1ccc(F)cc1	-2%	i	-14%	27%	-57*	-3
O=C(NCCCc1nc2ccccc2n1Cc1ccc(F)cc1)C1CCCCC1	-39%	?	13µM*	-53%	.	-8
CCc1cccc(C)c1NC(=O)CN1CCCN(Cc2ccccc2Cl)S1(=O)=O	.	.	0%	-14%	.	-8
CN(C)CC(O)COC(c1ccc(Cl)cc1)c1ccc(Cl)cc1 (stereo unspecified)	?	?	?	16µM*	-6	-14
CCOc1ccc(N(CC)S(=O)(=O)N2CCCC(C(=O)Nc3ccc(OC)c(OC)c3)C2)cc1 (stereo unspecified)	.	.	-26%	-22%	.	9
O=C(COc1ccccc1)Nc1nc2c(s1)CCCC2	46%	i	-21%	0%	-77*	-13
CC(C)(C)c1cc(NCCCn2ccnc2)n2ncc(-c3ccc(Cl)cc3)c2n1	?	?	?	22µM*	14	9
CCOC(=O)C1CCN(CCC(=O)Nc2cccc(Cl)c2)CC1	4%	?	-11%	3%	-56*	-5
COc1ccccc1OCCOCCOc1ccc(C)cc1Br	1%	i	-16%	-29%	3	-2
CCCC(c1nnnn1CCOC)N1CCN(Cc2ccccc2)CC1 (stereo unspecified)	-5%	i	-2%	-46%	?	-21
Fc1ccc2[nH]c3c(NCc4ccco4)ncnc3c2c1	.	.	?	-46%	.	.
CCOC(=O)c1c(C)oc2ncnc(Nc3ccc(F)cc3Cl)c12	8%	i	33%	26%	.	0
CC(C)(Oc1ccc(Cl)cc1)C(=O)NC1CCN(Cc2ccccc2)CC1	-5%	i	-1%	-7%	-82*	-28
COc1ccc(-c2cnc(N)nc2-c2ccc(OC)cc2)cc1	-2%	i	3%	-25%	4	-6
O=C(O)c1cc2cccc(S(=O)(=O)N3CCCCC3)c2cc1O	11%	.	-7%	-26%	9	30*
CCOC(=O)C1=C[C@]2(CC)CCCN3CCc4c(n1c1ccccc41)[C@@H]32	31µM*!	?	3%	-6%	25	6
CCCCN(c1ccccc1)c1ncnc2c1cnn2-c1ccc(Cl)cc1	48%	i	10%	1%	.	-8
Cc1ccc(C2=NS(=O)(=O)N(C)C(C(=O)Nc3ccc4c(c3)OCO4)=C2)cc1	6%	i	?	-27%	-6	-12
O=C(C[n+]1cccc2cc(Cl)ccc21)c1ccc2c(c1)CCCC2	.	.	4%	-21%	.	.
CCC1Nc2ncnc(N3CCCCC3)c2N(Cc2ccc(Br)cc2)C1=O (stereo unspecified)	-22%	?	-17%	4%	-53*	-21
SMILES	ATXN2 expr inh	S2 tox	TGFb SMAD3 inh	HepG2 tox	D3 antag	D3 ag
CN1CCN(c2nc(NCc3ccco3)nc(N)c2[N+](=O)[O-])CC1	2%	i	18%	12%	-80*	-18
CCCCN(CC)CCCNC(=O)CC1Oc2ccccc2NC1=O (stereo unspecified)	3%	i	-7%	-45%	-21	1
COc1ccc(NC(=O)CCS(=O)(=O)c2nc(-c3ccc4c(c3)OCO4)cc(C(F)(F)F)n2)cc1OC	?	?	-8%	-21%	.	-7
O=C(NC1CCC(n2cc(C(=O)NC3CC3)nn2)CC1)C(=O)c1ccccc1 (stereo unspecified)	.	i	.	.	.	.
Cc1ccc(-n2[nH]c(C)c(C=Nc3ccc(C)cn3)c2=O)cc1	3%	i	-19%	4µM*	13	0
COc1ccc(-c2nnc(Sc3nc4ccccc4o3)c3ccccc23)cc1	-3%	i	13µM*	13µM*	-14	-12
CCCCO	.	.	.	.	.	68*
O=S(=O)(c1ccc(F)cc1)N(CC(O)Cn1c2ccccc2c2ccccc21)c1ccccc1 (stereo unspecified)	?	.	?	-87%	.	6
CN(C)c1ccc(/C=C/c2ccnc3ccc(Cl)cc23)cc1	.	.	?	-34%	.	.
N#C/C(=C\C1=C(N2CCOCC2)C(=C/c2cccc([N+](=O)[O-])c2)/CC1)C(=O)Nc1ccccc1F	7%	i	-8%	-14%	?	11
CN(C)c1ccc(-c2nc3cnccn3c2Nc2cccc(C(F)(F)F)c2)cc1	11%	i	-23%	-5%	.	9
Cc1cccc(CNC(=O)C2CCN(c3nn4cc(-c5ccc(F)cc5)nc4s3)CC2)c1	.	.	0%	-5%	.	5
O=C(O)CCc1cccc2ccccc12	.	.	3%	-3%	.	.
O=C(O)C1=CC[C@@H](c2ccc(Cl)cc2)N(S(=O)(=O)c2ccc(Cl)cc2)[C@H]1c1ccc(Br)cc1	13%	i	13µM*	-89%	-6	-13
O=C(Nc1ccc2c(c1)OCCO2)N1CCN(c2ccccc2)CC1	.	.	0%	-17%	-52*	-2
Cc1ccc(C)c(NC(=O)CSc2nnc(-c3ccncc3)n2N)c1	2%	i	?	-18%	-70*	-3
COC(=O)C(=C/C(C)=C/c1cccnc1)C(=O)OC	?	.	?	-46%	-52*	1
